Screens: PubChem, National Center for Advancing Translational Sciences (NCATS)
Sampled rows, rich in hits. Any-hit rate of the full collection: about 2.6%.
Cruzain Triton – blocks cruzain activity in presence of Triton detergent. P25779. purified cruzain, Z-FR-AMC fluorescence, 0.01% Triton. Potency, µM, most hits filed as inhibitors. 200,000 compounds, 0.43% hits. AID 1478; also: nearly all actives have a fitted effect of over 40% in size
Target sequence (P25779 123-467 limits assumed): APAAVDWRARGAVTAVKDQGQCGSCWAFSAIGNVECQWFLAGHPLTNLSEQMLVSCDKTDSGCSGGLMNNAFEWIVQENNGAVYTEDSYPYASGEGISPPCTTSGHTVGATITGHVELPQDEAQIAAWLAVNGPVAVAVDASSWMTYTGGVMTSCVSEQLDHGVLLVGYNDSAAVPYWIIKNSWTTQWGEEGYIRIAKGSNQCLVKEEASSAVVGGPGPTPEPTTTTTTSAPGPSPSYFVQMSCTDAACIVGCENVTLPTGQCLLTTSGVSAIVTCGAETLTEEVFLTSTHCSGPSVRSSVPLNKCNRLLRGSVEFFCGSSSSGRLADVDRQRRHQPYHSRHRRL
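Cysteine protease activity tested under reducing, mildly acidic conditions (100 mM sodium acetate pH 5.5, 5 mM DTT) plus 0.01% Triton X-100. Cruzain 1.5 nM; substrate Z-FR-AMC 2 uM; 15 min compound preincubation at room temperature.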
Cruzain noTriton – inhibitors of Trypanosoma cruzi cruzain without detergent; Potency, µM, most hits filed as inhibitors; purified cruzain, Z-FR-AMC fluorescence, no detergent; P25779; 200,000 compounds, 2.3% hits; also: nearly all actives have a fitted effect of over 40% in size
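Purified cruzain at 1.5 nM, pre-incubated 15 min with compound at room temperature in 100 mM sodium acetate pH 5.5, 5 mM DTT, 0.00005% Triton X-100. Reaction started with 2 uM Z-FR-AMC; AMC fluorescence increase over 60 s gives rate.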
Each line names hits and unclear results; the compound was inactive in the other large screens; ! = not active in a repeat. Calls follow the shape of the dose curve; as a rule, active = well fitted curve in the direction sought with a large enough effect; inconclusive = small, poorly fitted or top-dose-only effect, or another doubt; inactive = no such curve, though single readings can be large; an effect the other way counts as inactive or inconclusive.

CC(=O)c1ccc(NC(=O)c2nc(-c3ccccc3)n(-c3ccccc3Cl)n2)cc1	none
CCCCOC(=O)CCN1C(=O)/C(=C2\SC(=S)N(CCC(=O)OCCCC)C2=O)SC1=S	Cruzain noTriton 13µM
O=C(c1cccs1)[C@@H]1[C@@H]2C(=O)N(Cc3ccc4c(c3)OCO4)C(=O)[C@@H]2C2c3ccccc3C=CN21 (stereo partly specified)	Cruzain noTriton 25µM
C/C(=N\Nc1nnc(-c2ccccc2)c(-c2ccccc2)n1)c1cccc([N+](=O)[O-])c1	Cruzain noTriton inconclusive
O=C1CS(=O)(=O)C2(C(=O)N(Cc3ccccc3)c3ccccc32)N1c1ccc(F)c(Cl)c1 (stereo unspecified)	Cruzain noTriton 2µM
O=C(NCCc1ccc(Cl)cc1)c1ccc2c(c1)N(Cc1ccccc1)CCS2	none
Cc1ccc(OCC(=O)N(Cc2ccc(N(C)C)cc2)CC2CCCO2)cc1C (stereo unspecified)	none
CCc1cccc(NC(=O)Cn2cc(C(=O)c3ccncc3)c(=O)c3cc(C)c(C)cc32)c1	none
CCN(c1ccccc1)c1ncnc2c1cnn2-c1ccc(OC)cc1	none
Cc1csc(SCC(=O)c2cc(C)n(Cc3cccs3)c2C)n1	none
COC/C=C/C1=CC2=CC(=O)C(C)(OC(=O)c3ccc(Cl)nc3)C(=O)C2=CO1 (stereo unspecified)	none
COc1ccc(C2CC(c3ccccc3)=NN2C(=O)COC(=O)c2cccnc2)cc1 (stereo unspecified)	Cruzain noTriton 15.8µM
O=C(Nc1ccccc1N1CCCC1)c1ccc(Br)o1	none
COc1ccc(/C=C/C(=O)Nc2ccccc2C(=O)O)cc1OC	none
Cc1cc(-c2nc3cccnc3s2)ccc1NS(=O)(=O)c1ccc2c(c1)OCCO2	Cruzain noTriton inconclusive
Cc1ccc(NC(=S)N(Cc2cccs2)Cc2cc3cc(C)ccc3[nH]c2=O)cc1	Cruzain noTriton 16µM
COc1cccc(C2C(C(=O)Nc3ccc(Cl)cc3)=C(C)Nc3c(C(=O)Nc4ccccc4)cnn32)c1OC (stereo unspecified)	Cruzain noTriton inconclusive
COc1ccc(OC)c(-c2nnc3n(Cc4ccc(C)cc4)c(=O)c4ccccc4n23)c1	none
CC(=O)N[C@H](c1ccccc1)[C@@]1(C)C[C@@H]1[C@@H](C)C(=O)Nc1ccc2ccccc2c1	none
COc1ccc(CC(=O)Nc2cc(-c3nc4cccnc4s3)ccc2C)cc1	Cruzain noTriton inconclusive
O=C(Nc1ccc(Cl)cc1)c1ccc2c(c1)N(Cc1ccccc1)CCS2	Cruzain noTriton 32µM
CCn1c2ccccc2c2cc(NC(=O)c3cccc([N+](=O)[O-])c3)ccc21	none
COc1ccc(C)cc1S(=O)(=O)N(CC(=O)Nc1cccc([N+](=O)[O-])c1)c1ccc(C)c(C)c1	Cruzain noTriton 31.6µM
O=C(Cn1cc(S(=O)(=O)N2CCN(c3ccccc3F)CC2)c2ccccc2c1=O)Nc1cccc(C(F)(F)F)c1	Cruzain noTriton 7.94µM
CCNc1ncc2nc(-c3cc(F)cc(F)c3)c(=O)n(-c3ccccc3)c2n1	none
COc1ccc(-c2cc(C(=O)OCC(=O)c3ccc(C)c([N+](=O)[O-])c3)c3ccccc3n2)cc1	Cruzain noTriton 10µM
COc1ccc(-c2c(C#N)c(SCC(=O)c3cc4ccccc4oc3=O)nc(C)c2C(=O)Nc2ccccc2)cc1	Cruzain noTriton inconclusive
COC(=O)c1oc2ccc(Br)cc2c1NC(=O)c1ccccc1	Cruzain noTriton 13µM
O=C(N=Nc1c(O)[nH]c2ccc(Br)cc12)c1cc(-c2cccc3ccccc23)n[nH]1	Cruzain noTriton 10µM
COC(=O)c1c(NC(=O)Nc2ccc(Cl)cc2)sc(C)c1C	Cruzain noTriton 25µM!
O=C(NC(=S)Nn1cnc2c(cnn2-c2ccccc2)c1=O)c1ccc(Cl)cc1	none
CC(C)c1ccc(NC(=O)c2ccc(F)c(S(=O)(=O)N3CCN(c4ccccc4F)CC3)c2)cc1	none
COc1ccc(-c2nnn(CC(=O)c3c[nH]c4ccccc34)n2)cc1OC	none
CN(C)S(=O)(=O)c1cc(NC(=O)CSc2nn(-c3ccc(Cl)cc3)c(=S)s2)ccc1Cl	Cruzain noTriton 25µM
CC(C)c1ccc(NC(=O)c2ccc(F)c(S(=O)(=O)N3CCCC3)c2)cc1	none
CCOc1ccc(C(=O)Nc2ccc3oc(-c4cccc5ccccc45)nc3c2)cc1	none
Cc1cccc(N2CCN(c3nc4ccc(C)cc4n4cnnc34)CC2C)c1 (stereo unspecified)	none
COc1ccc(CCNC(=O)Cn2ncc3c(C)n(Cc4ccccc4F)c(C)c3c2=O)cc1OC	none
COc1ccc(C2CC(c3ccccc3)=NN2C(=O)COC(=O)c2cc(S(=O)(=O)N3CCOCC3)ccc2Cl)cc1 (stereo unspecified)	Cruzain noTriton 12.6µM
COc1ccc(-c2c(C#N)c(SCC(=O)Nc3ccc(C)cc3)nc(C)c2C(=O)Nc2ccccc2)cc1	none
COc1cccc(C(=O)Oc2c(Sc3ccc(C)cc3)c(C)nn2C(C)(C)C)c1OC	none
CCN(CC)CCCNC(=O)CN1C(=O)COc2ccc(S(=O)(=O)N3CCC(C)CC3)cc21	none
CCCCOc1ccc(-c2nnn(CC(=O)c3c[nH]c4ccccc34)n2)cc1	Cruzain noTriton 7.9µM
CN(Cc1ccccc1)c1ccc(-c2nc(-c3ccco3)no2)cc1[N+](=O)[O-]	none
O=C(CSc1nccn1Cc1ccc(Cl)cc1)Nc1ccc2c(c1)OCCO2	none
CC(=O)Nc1ccc(C(=O)OCC(=O)c2ccc(C)c([N+](=O)[O-])c2)cc1	none
Cc1cccc(NC(=S)NNC(=O)COc2ccc(Cl)cc2Cl)c1	Cruzain noTriton inconclusive
O=C(Nc1cc(Cl)cc(Cl)c1)c1ccc(F)c(S(=O)(=O)N2CCc3ccccc32)c1	Cruzain noTriton 16µM
Cc1cccc(N2CC(c3nc4ccc(C)cc4[nH]3)CC2=O)c1 (stereo unspecified)	none
O=C(Nc1ccc2nc(-c3cccs3)[nH]c2c1)c1cccs1	none
Cc1sc2ccccc2[n+]1CCC(=O)O	none
O=C(c1ccc2c(c1)OCO2)[C@@H]1[C@@H]2C(=O)N(C3CCCCC3)C(=O)[C@@H]2C2c3ccccc3C=CN21 (stereo partly specified)	Cruzain noTriton 20µM
COC(=O)c1ccc(OC)c(Cn2c(=O)n(-c3ccc(C)cc3)c(=O)c3c2cnn3C)c1	none
c1ccc(Nc2ncnc3sc4c(c23)CCC4)cc1	none
C/C(=N\N=C(/N)SC1CC(=O)N(c2ccc(Cl)cc2)C1=O)c1cccs1 (stereo unspecified)	none
Cc1noc(Cn2c(=O)c3cc4c(cc3n(CC(=O)Nc3ccccc3F)c2=O)OCO4)n1	none
CC1CCN(CC(=O)Nc2sc3c(c2C#N)CCC3)CC1	none
Clc1ss/c(=N\c2ccccn2)c1Cl	Cruzain noTriton 25µM
NC(=S)NNC(=O)Nc1ccc(Cl)c(Cl)c1	Cruzain Triton 3.2µM, Cruzain noTriton 2µM
CCCCc1nc(N)c(C#N)c(-c2ccco2)c1CCC	Cruzain Triton 25µM, Cruzain noTriton 20µM
Oc1ccc(CN2CCCc3ccccc32)c2cccnc12	Cruzain noTriton 25.1µM
Cc1ccc2[nH]c(=O)c(CN(Cc3cccs3)Cc3nnnn3CC3CCCO3)cc2c1 (stereo unspecified)	Cruzain noTriton inconclusive
Cc1ccc(CN2C(=O)c3ccccc3Sc3ccc(C(=O)OCc4ccco4)cc32)cc1	none
Cc1cccc(NC(=O)c2ccc(F)c(S(=O)(=O)N3CCN(c4ccc(F)cc4)CC3)c2)c1	Cruzain noTriton inconclusive
Cc1ccccc1CN1C(=O)C2(c3ccccc31)N(c1ccccc1)C(=O)CS2(=O)=O (stereo unspecified)	none
CCOc1ccccc1NC(=O)C(Cc1ccccc1)NS(=O)(=O)c1ccc(Br)s1 (stereo unspecified)	none
COC(=O)c1oc2ccc(Cl)cc2c1NC(C)=O	none
